Composite z-score and z-score data for 13 compounds are collected here from PubChem BioAssay.

Structures are written as SMILES. The source made the active and inactive calls.

Assay [1] can be described thus: anti-His antibody binders, primary screen, artefact control for SMM control protein annotation, biochemical, small-molecule microarray, 635 nm fluorescence (AID 1128).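 Note: score merges feature fluorescence with signal-to-noise for each printed compound spot.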 The settings on record: anti-His Alexa647 antibody binding, higher = more signal.
Assay [2] relates to Human papillomavirus type 1a E7 protein (residues 1-88). Nature of the assay: HPV1a E7 small-molecule binders, primary screen, biochemical, small-molecule microarray, residues 1-88, 635 nm (AID 1129). The note with it: small-molecule microarray binding, fluorescence 635 nm; higher = more signal.
In assay [3] the target is Focal adhesion kinase 1 (Homo sapiens) (UniProt Q05397). Nature of the assay: small-molecule microarray binders of FAK, primary screen, biochemical, 635/667 nm fluorescence, BSA, DTT (AID 1130).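 Note: composite of spot emission at 667 nm and signal to noise over triplicate slides.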 The note with it: PTK2 binding, 635 nm fluorescence, higher = more signal.
Sequence of Focal adhesion kinase 1 (Homo sapiens) (Q05397 whole entry, looked up): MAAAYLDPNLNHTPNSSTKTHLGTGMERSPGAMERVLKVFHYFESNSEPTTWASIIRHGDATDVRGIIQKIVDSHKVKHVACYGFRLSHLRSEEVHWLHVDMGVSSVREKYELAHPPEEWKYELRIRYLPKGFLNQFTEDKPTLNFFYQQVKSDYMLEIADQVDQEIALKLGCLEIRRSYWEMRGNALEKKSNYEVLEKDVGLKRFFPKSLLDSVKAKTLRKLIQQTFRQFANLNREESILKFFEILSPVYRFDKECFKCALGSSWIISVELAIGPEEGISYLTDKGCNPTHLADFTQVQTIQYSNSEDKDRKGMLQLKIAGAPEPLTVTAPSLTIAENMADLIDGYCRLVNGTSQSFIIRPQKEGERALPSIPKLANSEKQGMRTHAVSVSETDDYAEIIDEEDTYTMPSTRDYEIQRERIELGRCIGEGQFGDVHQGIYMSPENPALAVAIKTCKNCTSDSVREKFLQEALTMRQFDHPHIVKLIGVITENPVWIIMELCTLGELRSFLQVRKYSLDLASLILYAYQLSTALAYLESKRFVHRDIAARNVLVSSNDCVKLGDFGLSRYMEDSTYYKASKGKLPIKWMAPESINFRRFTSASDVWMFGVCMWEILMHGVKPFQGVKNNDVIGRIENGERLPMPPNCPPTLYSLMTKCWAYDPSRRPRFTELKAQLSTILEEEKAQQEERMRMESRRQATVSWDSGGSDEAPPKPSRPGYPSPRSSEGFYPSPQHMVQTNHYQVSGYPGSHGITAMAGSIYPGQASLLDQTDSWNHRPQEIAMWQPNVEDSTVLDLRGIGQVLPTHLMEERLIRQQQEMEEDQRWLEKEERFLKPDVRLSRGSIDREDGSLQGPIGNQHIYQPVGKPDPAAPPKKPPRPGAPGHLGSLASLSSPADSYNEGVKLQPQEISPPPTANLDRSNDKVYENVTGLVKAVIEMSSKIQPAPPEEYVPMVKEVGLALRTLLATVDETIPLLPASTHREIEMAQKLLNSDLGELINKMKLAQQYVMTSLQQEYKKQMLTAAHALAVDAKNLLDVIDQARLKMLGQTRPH
For assay [4], the system named is Fibrinogen (Alexa647-labelled). In words: fibrinogen binders on compound microarrays, profiling panel, artefact control for SMM control-protein annotation, biochemical, small-molecule microarray, 635/667 nm fluorescence (AID 1131).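 Note: z-score merges 667 nm fluorescence with per-spot signal-to-noise over triplicate slides.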 The note with it: fibrinogen-A647 binding fluorescence, higher = more signal.
The target in assay [5] is Follistatin (Homo sapiens) (UniProt P19883). Nature of the assay: follistatin binders on small-molecule microarrays, primary screen, biochemical, small-molecule microarray, 635/667 nm fluorescence (AID 1132). The note with it: FST binding, 635 nm fluorescence, higher = more signal.
Sequence of Follistatin (Homo sapiens) (P19883 whole entry, looked up): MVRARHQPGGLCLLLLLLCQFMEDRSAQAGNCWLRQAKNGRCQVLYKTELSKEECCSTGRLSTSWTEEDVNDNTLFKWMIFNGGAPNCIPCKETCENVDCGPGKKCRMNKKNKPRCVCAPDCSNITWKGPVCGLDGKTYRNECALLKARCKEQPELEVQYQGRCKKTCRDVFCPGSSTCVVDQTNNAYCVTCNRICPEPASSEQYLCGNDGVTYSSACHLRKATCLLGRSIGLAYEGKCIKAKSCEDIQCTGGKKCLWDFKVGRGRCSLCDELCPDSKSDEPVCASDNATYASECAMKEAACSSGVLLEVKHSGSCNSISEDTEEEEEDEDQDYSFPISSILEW
Assay [6] has as its target Fibroblast growth factor 2 (Homo sapiens) (UniProt P09038). Nature of the assay: FGF2 binders on small-molecule microarrays, primary screen, biochemical, small-molecule microarray, 635/667 nm fluorescence (AID 1133). The settings on record: small-molecule microarray binding, FGF2, fluorescence 635/667; higher = more signal.
The nature of assay [7]: mitochondrial membrane potential change in A549 cells, profiling panel, cell-based, JC-1 fluorescence, basal, 24 h, 100 nL (AID 1138).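 Note: A549 lung adenocarcinoma cells under basal conditions with no added stimulus; test concentration not given here.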 The settings on record: higher = more signal.
In assay [8] the test system is Lefty1. Nature of the assay: Lefty1 binders on small-molecule microarrays, primary screen, biochemical, small-molecule microarray, 635/667 nm fluorescence (AID 1139). The note with it: small-molecule microarray binding, fluorescence 635/667; higher = more signal.
The test system of assay [9] is wheat germ agglutinin (Triticum aestivum), Alexa647-labelled. In words: wheat germ agglutinin binders on compound microarrays, profiling panel, artefact control for SMM control-protein annotation, biochemical, small-molecule microarray, 635/667 nm fluorescence (AID 1140).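 Note: score merges 667 nm feature emission with signal to noise over triplicate slides.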 The settings on record: WGA-A647 binding, 635 nm fluorescence, higher = more signal.
Assay [10] concerns the target Luciferin 4-monooxygenase (Photinus pyralis) (UniProt P08659). Nature of the assay: firefly luciferase enzyme inhibitors, primary screen, biochemical, luminescence, purified enzyme, 2006 set (AID 1141).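 Note: cell-free assay with purified firefly luciferase at 100 ng per well in PBS; test concentration not given here.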 The settings on record: SteadyGlo luminescence, 30 min, higher = more signal, called active from +8 up or from −8 down.

Sequence of Fibroblast growth factor 2 (Homo sapiens) (P09038 whole entry, looked up): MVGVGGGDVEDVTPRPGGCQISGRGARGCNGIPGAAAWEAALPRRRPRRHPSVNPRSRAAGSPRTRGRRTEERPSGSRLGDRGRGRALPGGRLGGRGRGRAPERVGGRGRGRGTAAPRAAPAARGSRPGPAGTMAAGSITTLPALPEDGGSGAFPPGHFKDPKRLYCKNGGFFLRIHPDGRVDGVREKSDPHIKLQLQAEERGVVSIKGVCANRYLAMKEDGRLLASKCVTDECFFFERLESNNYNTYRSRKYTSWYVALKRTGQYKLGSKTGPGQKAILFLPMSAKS
Sequence of Luciferin 4-monooxygenase (Photinus pyralis) (P08659 whole entry, looked up): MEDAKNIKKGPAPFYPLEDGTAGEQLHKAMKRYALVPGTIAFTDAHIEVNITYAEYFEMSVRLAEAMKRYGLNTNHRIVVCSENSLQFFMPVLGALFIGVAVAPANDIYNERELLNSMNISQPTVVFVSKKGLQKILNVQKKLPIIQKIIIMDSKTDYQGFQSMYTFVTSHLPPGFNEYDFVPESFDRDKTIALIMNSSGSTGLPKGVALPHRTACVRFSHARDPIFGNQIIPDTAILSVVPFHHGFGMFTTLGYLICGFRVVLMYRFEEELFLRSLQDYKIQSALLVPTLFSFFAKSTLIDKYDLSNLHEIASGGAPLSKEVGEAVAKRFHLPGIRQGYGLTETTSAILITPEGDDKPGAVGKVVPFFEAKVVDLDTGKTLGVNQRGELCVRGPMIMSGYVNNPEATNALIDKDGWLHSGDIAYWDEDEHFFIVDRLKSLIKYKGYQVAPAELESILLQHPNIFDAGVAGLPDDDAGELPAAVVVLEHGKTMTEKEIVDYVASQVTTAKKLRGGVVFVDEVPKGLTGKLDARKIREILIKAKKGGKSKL

Consider `C=CC[C@]1(C(=O)N(C)C)N=C(c2ccc(OCCCO)cc2)O[C@H]1c1ccccc1`, for which the composite z-score is 0.661 in assay [1]; 1.23 in assay [2]; 1.04 in assay [3]; 0.951 in assay [4]; 0.915 in [5]; -0.165 in assay [6]. The composite z-score in assay [8] was determined as 0.457; in [9] it was 0.149. Also, the z-score in assay [7] is -0.259; in assay [10], -1.52 (inactive).

In the case of `COc1ccc([Si](C)(C)[C@@H]2[C@@H](CCO)O[C@]3(C(=O)N(Cc4cccc(N5C(=O)COc6ccccc65)c4)c4ccccc43)[C@H]2C)cc1`, the composite z-score in assay [1] is 0.279; in assay [2], 0.733; in assay [3], 0.0257; in assay [4], 0.415; in [5], -0.0428; in [6], 0.327. The composite z-score turned out to be 0.0695 in assay [8] and 0.764 in [9]. The values for the z-score in [7] and in [10] were -1.04 and -0.123 (inactive), respectively.

Regarding `COc1ccc([Si](C)(C)[C@@H]2[C@@H](CC(=O)N(CCO)Cc3ccccc3)O[C@]3(C(=O)N(C)c4c(Br)cc(C)cc43)[C@H]2C)cc1`, the composite z-score was 0.926 in assay [1]; 0.304 in assay [2]; 0.19 in assay [3]; -0.537 in assay [4]; 1.08 in [5]; 0.957 in [6]. The composite z-score in [8] is 1.17; in [9], 0.114. The figures for the z-score in assay [7] and in assay [10] were -1.33 and -0.314 (inactive), respectively.

Take `C=C[C@H](C)[C@H](OC(=O)Nc1ccc(SC)cc1)c1ccc(O)c2ccccc12`: the composite z-score in assay [1] was 0.499; in assay [2] it was -0.526; in assay [3], 0.209; in assay [4] it was -1.35; in assay [5] it was 1.08; in [6], 0.162. The figures for the composite z-score in assay [8] and in assay [9] were 0.192 and -0.341, respectively. Besides, the z-score in assay [7] is -1.51; in assay [10] it was -2.89 (inactive).

Regarding `C=CCNC(=O)[C@H]1[C@@H]2C(=O)O[C@@H](c3ccccc3)[C@@H](c3ccccc3)N2[C@@H](c2ccc(OCCO)cc2)[C@]12C(=O)N(C(=O)OCCOC)c1ccc(C#CC3=CCCCC3)cc12`, the composite z-score in assay [1] is 1.56; in assay [2], 1.2; in assay [3], 0.485; in [4], 0.968; in assay [5], 1.17; in assay [6], 1.25. Further, the composite z-score is 0.949 in assay [8] and 1.17 in [9]. Besides, the z-score is -0.615 in [7] and -1.77 (inactive) in [10].

Turning to `O=C1C[C@@](C(=O)O)(c2ccc([N+](=O)[O-])cc2)[C@@H](c2ccc(CO)cc2)N1CC12CC3CC(CC(C3)C1)C2`, the composite z-score in [1] was 1.2; in assay [2], 1.19; in assay [3] it was 0.486; in assay [4], 0.732; in assay [5], 0.563; in assay [6] it was -0.119. For the same compound, the figures for the composite z-score in assay [8] and in assay [9] were 0.43 and 1.02, respectively. The z-score in assay [7] is 2.19; in assay [10], -0.162 (inactive).

Regarding `CC(C)C[C@H]1NC(=O)[C@H](C)NC(=O)[C@@]23C(=O)N[C@@H](Cc4ccccc4)C2[C@H](C)[C@@]2(C)O[C@H]2C3/C=C/C/C=C\CNC1=O` (stereo not given in full), the composite z-score in [1] is 0.528; in assay [2], -0.071; in assay [3] it was -0.0739; in assay [4], -1.65; in assay [5], 0.321; in assay [6], -0.28. Further, the composite z-score turned out to be 0.253 in assay [8] and 0.649 in assay [9]. The figures for the z-score in assay [7] and in assay [10] were 0.141 and -0.8 (inactive), respectively.

For the compound `CO[C@H]1O[C@H](CO)[C@@H](OC(=O)Nc2cccc(F)c2)[C@H](OC(=O)Nc2ccc3c(c2)OCO3)[C@H]1OC(=O)Nc1ccc2c(c1)OCO2`, the composite z-score came out at 1.62 in assay [1]; 1.26 in assay [2]; 0.807 in assay [3]; 0.884 in assay [4]; 1.32 in assay [5]; 0.819 in [6]. Further, the composite z-score is 0.9 in assay [8] and 1.15 in [9]. In addition, the z-score in assay [7] is -0.358; in assay [10] it was -5.24 (inactive).

Take `O=C(Nc1cc(Br)ccc1C(=O)NCc1cccc(O)c1)c1ccccc1`: the composite z-score turned out to be 1.95 in assay [1]; 1.02 in [2]; 0.243 in assay [3]; 0.828 in assay [4]; 0.0635 in assay [5]; 0.324 in assay [6]. Besides, the composite z-score in assay [8] is -0.241; in assay [9], 1.01. The z-score in assay [7] was 0.252; in [10], -0.0565 (inactive).

As for `C=CCNC(=O)[C@H]1[C@@H]2C(=O)O[C@@H](c3ccccc3)[C@@H](c3ccccc3)N2[C@@H](c2ccc(O)cc2)[C@]12C(=O)N(C(=O)OCCOC)c1ccc(C#CC3(O)CCCCCC3)cc12`, the composite z-score amounted to 1.23 in assay [1]; 1.18 in assay [2]; 0.737 in assay [3]; 0.485 in assay [4]; 0.759 in [5]; 0.678 in [6]. Moreover, the values for the composite z-score in assay [8] and in [9] were 0.218 and 0.764, respectively. The values for the z-score in [7] and in assay [10] were 1.14 and -0.991 (inactive), respectively.

Take `C=CCC(OC(C)=O)[C@@H]1[C@@H](N(Cc2cccc3ccccc23)C(=O)c2ccc(C)cc2)c2cc(OCCCO)ccc2N1C(=O)c1ccc2ccccc2c1` (stereo not given in full): the composite z-score in assay [1] was -0.204; in assay [2], 0.133; in [3], 0.0096; in assay [4], 0.189; in assay [5], 0.672; in assay [6], 0.123. Also, the composite z-score is 0.102 in assay [8] and -0.193 in assay [9]. For the same compound, the z-score in [7] is 1.15; in [10], -0.195 (inactive).

As for `COc1cc2c(cc1OC)CN(C(=O)[C@@H]1[C@H]3C(=O)O[C@H](c4ccccc4)[C@H](c4ccccc4)N3[C@H](c3ccc(O)cc3)[C@@]13C(=O)Nc1ccc(C#CCNC(N)=O)cc13)CC2`, the composite z-score in assay [1] was 0.474; in [2] it was 0.69; in [3], 0.484; in [4], 0.43; in assay [5] it was 1.29; in assay [6], 0.302. The composite z-score in [8] was determined as 0.837; in assay [9] it was 0.607. Further, the z-score in [7] is -0.876; in assay [10] it was 0.696 (inactive).

With `CCOC(=O)C[C@H]1[C@H](OC(=O)c2ccccc2-c2ccccc2)[C@@H](NC(=O)c2ccccc2)c2cc(OCCCO)ccc2N1C(=O)Cc1ccc(OC)cc1`, the composite z-score in assay [1] was -0.277; in assay [2], -0.64; in assay [3], 0.0427; in assay [4], 0.66; in [5], -0.0263; in [6], -0.188. The composite z-score in [8] was -0.018; in assay [9] it was 0.564. In addition, the z-score in [7] was 0.322; in assay [10], 0.897 (inactive).
